Screens from PubChem.
TRPM1 prom inh – inhibitors of MITF-dependent TRPM1 promoter reporter, primary screen, cell-based, SK-MEL-5, single point, luciferase | SK-MEL-5 TRPM1 promoter luciferase, 24 h | inhibition, % at 12.5 µM | actives 0.83% (n = 330,000);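 active means mean inhibition across replicates of 60% or more, whatever share of single replicates reaches that level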
Shn3 3UTR inh – reduction of Shn3 3'UTR firefly luciferase signal, primary screen, Schnurri-3 inhibitor project, cell-based, Clone20 osteoblasts, set 2 | Clone20 osteoblast Shn3 3'UTR firefly luciferase, 24 h | inhibition, % at 12.5 µM | actives 0.52% (n = 360,000);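 active means mean inhibition of at least 75% with every replicate also reaching 75%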;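 further: 0% = median of neutral control wells and 100% = pilot-screen positive control compound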
EBV LMP1 NFkB – EBV LMP1-driven NF-kappaB luciferase reporter inhibitors, primary screen, cell-based, luminescence, single point | LMP1-induced NF-kappaB luciferase reporter cells | inhibition, % at 12.5 µM | actives 0.69% (n = 350,000) | AID 504558, 2011; in the data active means inhibition above about 41%;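 further: 0% = neutral control wells and 100% = reference inhibitor control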
PAX8 inh HTS – inhibitors of PAX8-driven TPO luciferase reporter, primary screen, RMG-I cells, single concentration. actives 1.2% (n = 360,000). inhibition, % at 12.6 µM. SteadyGlo, 24 h;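 active means mean replicate inhibition at least 60% with every replicate also reaching 60%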;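 further: luciferase light reporting Pax8 driven TPO promoter activity; plate controls were median of neutral control wells for no effect and mitoxantrone controls for full effect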
aSyn 5UTR inh – MLPCN primary screen, SNCA 5' untranslated region; inhibition, % (tested at 7.5 µM); AID 1813, 2009; alpha-synuclein 5'UTR reporter, inhibitor activity; actives 0.82% (n = 300,000); in the data active means inhibition above about 60%;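 further: H4 neuroglioblastoma cells stably carrying SNCA 5'UTR luciferase fusion; 0% = DMSO wells and 100% = positive control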
Active calls of the source: *. Most compounds without a hit are left out; they make up all but 2.1% or so of the library.

How did COc1cc(C2C(C#N)=C(C)NC3=C2C(=O)c2ccccc23)cc(OC)c1OC (stereo not drawn) do in these assays?
TRPM1 prom inh: 77*; Shn3 3UTR inh: 36; EBV LMP1 NFkB: 13

How did COc1ccccc1OCc1ccc(C(=O)NN)cc1 do in these assays?
TRPM1 prom inh: 12; Shn3 3UTR inh: 7; EBV LMP1 NFkB: 9; aSyn 5UTR inh: 4

How did O=C(NCC1CCOCC1)c1ccc(OC2CCN(Cc3ccccn3)CC2)cc1 do in these assays?
TRPM1 prom inh: -9; Shn3 3UTR inh: 6; EBV LMP1 NFkB: 58*; PAX8 inh HTS: 8; aSyn 5UTR inh: -1

How did C=CC[C@@H](CC(=O)N(CCO)Cc1ccccc1)C(=O)N[C@H](COC(=O)[C@@H](CC=C)CC(=O)OC(C)(C)C)Cc1c[nH]c2ccccc12 do in these assays?
TRPM1 prom inh: 0; Shn3 3UTR inh: 26; EBV LMP1 NFkB: -4; PAX8 inh HTS: 55

Results for C[C@@H]1CN([C@@H](C)CO)C(=O)Cc2cc(NC(=O)Nc3ccc(C(F)(F)F)cc3)ccc2O[C@H]1CN(C)Cc1ccc2c(c1)OCO2 ?
PAX8 inh HTS: 80*

How did CCC(c1nnnn1-c1ccc2c(c1)OCCO2)N1CCN(c2ccccn2)CC1 (stereo not drawn) do in these assays?
PAX8 inh HTS: -14

What do the screens show for `C[C@@H]1CN([C@H](C)CO)C(=O)c2cc(NC(=O)c3ccccc3)ccc2O[C@@H](C)CCCCO[C@@H]1CN(C)Cc1ccc(C(F)(F)F)cc1`?
PAX8 inh HTS: 91*

How did FC(F)(F)c1cnc(NNC(=S)Nc2ccccc2Cl)c(Cl)c1 do in these assays?
TRPM1 prom inh: 14; Shn3 3UTR inh: 24; EBV LMP1 NFkB: -1; PAX8 inh HTS: 74*; aSyn 5UTR inh: -13

What do the screens show for `C(#Cc1ccccc1)C[N+]1(CC#Cc2ccccc2)CCCCC1`?
TRPM1 prom inh: 44; Shn3 3UTR inh: 86*; EBV LMP1 NFkB: -5; PAX8 inh HTS: 38; aSyn 5UTR inh: 28

Results for CC1=NN(c2ccccc2)C(=O)/C1=C\c1ccc(Oc2ccc([N+](=O)[O-])cc2[N+](=O)[O-])cc1 ?
TRPM1 prom inh: 24; Shn3 3UTR inh: -54; EBV LMP1 NFkB: 3; PAX8 inh HTS: 25; aSyn 5UTR inh: -40

What do the screens show for `COc1cc(C2C3=C(COC3=O)Oc3cc4c(cc32)OCO4)cc(OC)c1OC(C)=O` (stereo not drawn)?
TRPM1 prom inh: 55; Shn3 3UTR inh: 15; EBV LMP1 NFkB: 5; PAX8 inh HTS: 80*

What do the screens show for `COc1ccc(/C=N/Nc2nc(Nc3ccccc3)nc(N3CCCC3)n2)cc1[N+](=O)[O-]`?
TRPM1 prom inh: 57; Shn3 3UTR inh: 13; EBV LMP1 NFkB: -82; PAX8 inh HTS: 22; aSyn 5UTR inh: 23

Results for Cc1cccc(NCc2ccc(O)c3ncccc23)c1 ?
TRPM1 prom inh: 36; Shn3 3UTR inh: 65; EBV LMP1 NFkB: 8; PAX8 inh HTS: 79*; aSyn 5UTR inh: 54

What do the screens show for `CCOc1cc(C(=O)Nc2cc(C)ccn2)cc(OCC)c1OCC`?
TRPM1 prom inh: -2; Shn3 3UTR inh: 3; EBV LMP1 NFkB: -9; aSyn 5UTR inh: 3

How did CCCCN(C)CC(O)Cn1cc(/C=C/C(=O)c2ccc(OCC)cc2)c2ccccc21 (stereo not drawn) do in these assays?
aSyn 5UTR inh: 32

Results for CC1=CC(=C2C(=O)c3ccccc3C2=O)C=C(C)N1C ?
TRPM1 prom inh: -53; Shn3 3UTR inh: -99; EBV LMP1 NFkB: -18; aSyn 5UTR inh: -132

What do the screens show for `O=C(CCc1nnc2ccc(NCc3ccccc3)nn12)NCC1CCN(C2CCCC2)C1` (stereo not drawn)?
TRPM1 prom inh: 5; Shn3 3UTR inh: -13; EBV LMP1 NFkB: 3; PAX8 inh HTS: -10; aSyn 5UTR inh: -3

How did C[C@@H]1CN([C@H](C)CO)C(=O)c2cc(NC(=O)Nc3ccc(F)cc3)ccc2O[C@@H](C)CCCCO[C@H]1CN(C)S(=O)(=O)c1ccc(F)cc1 do in these assays?
PAX8 inh HTS: 86*

How did C=CC(C)(C)c1c(O)c(CC=C(C)C)c(O)c2c(=O)c3ccc(O)c(O)c3oc12 do in these assays?
Shn3 3UTR inh: 89*; EBV LMP1 NFkB: 34; aSyn 5UTR inh: 73*

How did C[C@@H]1CCCCO[C@@H](CN(C)CC2CCCCC2)[C@H](C)CN([C@@H](C)CO)C(=O)c2cc(NS(=O)(=O)c3ccc(Cl)cc3)ccc2O1 do in these assays?
PAX8 inh HTS: 12
